# Assay outcomes deposited in PubChem BioAssay by several laboratories.
# RecA intein inh = Mtb RecA intein splicing inhibitors, primary screen, biochemical, fluorescence, HTS. hit rate 0.75% among 290,000. cell-free RecA intein splicing. Protein RecA (Mycobacterium tuberculosis (strain ATCC 25618 / H37Rv)), P9WHJ3. inhibition, % (concentration not given with the values); in the data active = inhibition above about 30%;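 note: 0% = vehicle wells and 100% = reference inhibitor control wells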
# GDH-TPI counter-1 = GDH-TPI coupling enzyme inhibitors, primary screen, artefact control for M. tuberculosis FBA inhibitor project, biochemical, absorbance, full deck. hit rate 1.2% among 360,000. inhibition, % at 4.8 µM. GDH-TPI coupled enzyme counterscreen, NADH absorbance; in the data active = inhibition above about 30%;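 note: 0% = DMSO wells and 100% = wells lacking the enzyme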
# FBA Mtb inh = Mtb FBA enzyme inhibitors, primary screen, biochemical, fluorescence, strain H37Rv | hit rate 2.3% among 360,000 | AID 588726, 2011 | Fructose-bisphosphate aldolase (Mycobacterium tuberculosis (strain ATCC 25618 / H37Rv)), … | inhibition, % at 1 µM | purified M. tuberculosis FBA, fluorescence read-out;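 note: 0% = vehicle and 100% = reference inhibitor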
# Target sequence (P9WQA3 whole entry, looked up): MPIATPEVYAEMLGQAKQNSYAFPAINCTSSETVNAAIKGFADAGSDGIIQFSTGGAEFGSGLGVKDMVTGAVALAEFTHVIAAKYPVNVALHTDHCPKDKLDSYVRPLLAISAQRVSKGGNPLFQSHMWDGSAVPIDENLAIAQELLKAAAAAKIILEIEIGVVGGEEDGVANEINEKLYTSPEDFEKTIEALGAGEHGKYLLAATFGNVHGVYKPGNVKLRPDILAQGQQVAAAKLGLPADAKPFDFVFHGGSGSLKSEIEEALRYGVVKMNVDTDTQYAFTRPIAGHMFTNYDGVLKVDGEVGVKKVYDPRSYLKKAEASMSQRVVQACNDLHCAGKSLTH
# CCHF vOTU inh = CCHFV vOTU protease inhibitors, primary screen, biochemical, Pep-AMC substrate, fluorescence; AID 651958, 2012; Crimean-Congo hemorrhagic fever virus L polyprotein viral ovarian tumor (vOTU) protease …; hit rate 0.55% among 370,000; inhibition, % at 11.5 µM; in the data active = inhibition above about 30%; note: 0% = vehicle wells with enzyme and 100% = no enzyme wells
# Mtb FBA inh conf = M. tuberculosis aldolase blockers, biochemical, fluorescence, strain H37Rv, confirmation; shares compounds with FBA Mtb inh; purified M. tuberculosis FBA, fluorescence read-out; inhibition, % at 1 µM; hit rate 78% among 5,600; AID 651616, 2012;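 note: 0% = vehicle wells and 100% = reference inhibitor wells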
# GDH-TPI counter-2 = GDH-TPI coupling enzyme inhibitors, artefact control for M. tuberculosis FBA inhibitor project, biochemical, fluorescence, high throughput; GDH-TPI coupled enzyme counterscreen; shares compounds with FBA Mtb inh; hit rate 81% among 5,600; AID 652141, 2013; inhibition, % at 1 µM; in the data active = inhibition above about 10%
# GDH-TPI DR = GDH-TPI coupling enzyme inhibitors, dose response, artefact control for M. tuberculosis FBA inhibitor project, biochemical, fluorescence, IC50; shares compounds with FBA Mtb inh; hit rate 79% among 170; IC50, µM; GDH-TPI coupled enzyme assay, artifact counterscreen; AID 652145, 2013; call rule not given here
# Numbers without * were called inactive; x = not tested or not shown; + = active, no number. Hits are enriched below; roughly 4.2% of the tested compounds scored in any of these assays. Cut-off read from the data, not from the text of the source, unless noted: active = inhibition above about 27%; inactive = the rest.
SMILES,RecA intein inh,GDH-TPI counter-1,FBA Mtb inh,CCHF vOTU inh,Mtb FBA inh conf,GDH-TPI counter-2,others
COc1ccc2c(C)c(CCC(=O)N3C[C@H]4C[C@@H](C3)c3cccc(=O)n3C4)c(=O)oc2c1,2,10,68*,-32,118*,128*,
CCN(CC)C(=O)COCc1cc(-c2ccc3c(c2)OCO3)on1,-1,-11,2,-23,x,x,
CNc1ncnc2c1ncn2[C@H]1CN(Cc2ccc(Cl)cc2)C[C@@H](CO)O1,x,-6,-3,-5,x,x,
O=S(=O)(Nc1cccc2ccccc12)N1CCCC1,3,-5,28*,-5,72*,59*,
COc1cccc(CNC(=S)Nc2ccc3c(c2)c(=O)n(C)n3Cc2ccccc2)c1,x,6,56*,-22,68*,44*,
COc1cccc(N2CCN(CC(=O)NC(=O)NC3CCCCC3)CC2)c1,x,1,0,16,x,x,
Cc1cc(C)n2nc(-c3ccsc3-n3c(C)ccc3C)cc2n1,-3,4,46*,3,61*,27*,
CCOCCCn1c(=N)c(S(=O)(=O)c2ccc(C)cc2)cc2c(=O)n3cc(C)ccc3nc21,-220,3,8,-25,x,x,
COc1ccc(C2CC(c3ccccc3OC(C)=O)=NN2C(C)=O)cc1 (centres undefined),1,15,50*,7,109*,75*,
COc1ccc2oc(C(=O)OCC(=O)N3CCCCC3C)c(C)c2c1 (centres undefined),x,1,63*,-12,195*,169*,
O=c1[nH]nc(-c2cc(-c3ccccc3)nc3ccccc23)o1,x,29,65*,10,122*,94*,
NNC(=O)c1sc(-c2ccccc2)cc1N,-1,10,41*,-7,-1,-3,
Clc1ccc2oc(-c3cccnc3)nc2c1,0,2,5,-6,x,x,
CCCCc1cc(=O)oc2cc(C)cc(OCC(=O)N3C[C@H]4C[C@@H](C3)c3cccc(=O)n3C4)c12,x,13,42*,-7,51*,38*,
COc1cc(OC)cc(-c2c(-c3cccs3)c3cc(-c4ccc5cc[nH]c5c4)ccc3n2C)c1,x,38*,28*,-3,116*,111*,
N#Cc1c(-c2ccccc2)[nH]c(=O)[nH]c1=O,0,5,0,0,x,x,
CN1CCN(c2ccccc2NC(=O)c2cc3c(s2)-c2ccccc2OC3)CC1,-5,5,4,-5,x,x,
CSc1ccc(NC(=O)C2(C)CCN2C(=O)Cc2ccc(C(C)(C)C)cc2)cc1 (centres undefined),x,11,-2,16,x,x,
Cc1noc(C)c1COc1ccccc1C(=O)NC1CCC(C)CC1 (centres undefined),2,8,3,-5,x,x,
CCOc1ccc(-c2cc(C(=O)NCCCn3ccnc3)c3ccccc3n2)cc1,3,-1,33*,-46,43*,33*,
CC(C)COc1ccc(-c2nnc(-c3ccco3)o2)cc1,6,2,43*,8,54*,43*,
O=C(NC1CCCCC1)c1ccc2ccccc2c1O,x,27,28*,-28,5,-3,
O=C1c2ccccc2NC(c2cccnc2)N1c1ccccc1F (centres undefined),-3,1,71*,-111,3,-2,
CC(=O)Nc1ccc2oc(-c3ccccc3Br)nc2c1,-1,4,20,-23,x,x,
C=CCN1C(=O)c2ccc(C(=O)NCCc3ccc(F)cc3)cc2C1=O,6,9,1,5,x,x,
SMILES,RecA intein inh,GDH-TPI counter-1,FBA Mtb inh,CCHF vOTU inh,Mtb FBA inh conf,GDH-TPI counter-2,others
CN(C(=O)c1cccc(NC(=O)Cc2cccc([N+](=O)[O-])c2)c1)C1CC1,x,-7,0,-4,x,x,
COC(=O)[C@H](CC(C)C)NC(=O)/C=C/[C@H]1O[C@@H](n2ccc(=O)[nH]c2=O)[C@H](O)[C@@H]1O,x,x,-1,-3,x,x,
CC1(c2ccccc2)NC(=O)N(CC(=O)Nc2ccc3c(c2)OCO3)C1=O (centres undefined),0,6,5,9,x,x,
COc1cccc(-c2cccc3c2NC(=O)C3(C)Cc2ccccc2F)c1 (centres undefined),x,4,-2,5,x,x,
CCOc1ccccc1/C=C/c1nc2ccccc2[nH]c1=O,-58,28,43*,-18,0,0,
Cc1cc(N2CCN(C)CC2)nc2ccc(NC(=O)CCC(=O)NCCCOC(C)C)cc12,-4,4,25,-33,x,x,
Cc1c(OC(C)C(=O)NCC(O)c2ccccc2)ccc2c3c(c(=O)oc12)CCC3 (centres undefined),-2,17,29*,-3,+,+,
CCCCn1c(N)c(N(CCOC)C(=O)c2ccc(N3CCCC3)c([N+](=O)[O-])c2)c(=O)[nH]c1=O,-4,6,-6,-3,x,x,
COc1ccc(C(=O)n2nnc3ccccc32)cc1OC,x,5,2,-7,x,x,
Cc1cccn2c(=O)c3cc(C(=O)N4CCOCC4)n(C)c3nc12,-22,17,66*,-21,-10,-11,
c1ccc(-n2c(-c3cccs3)nc3nc4ccccc4nc32)cc1,-4,1,96*,-38,+,+,
CCC(C)C(NC(=O)c1ccccc1)C(=O)N1CCN(C(=O)c2ccccc2)CC1 (centres undefined),x,11,1,2,x,x,
O=C(Nc1ccccc1Cl)c1ccc2nc(N3CCOCC3)sc2c1,2,8,-1,-3,x,x,
COCCNC(=O)c1ccc(N2CC3CC(C2)c2cccc(=O)n2C3)c(NC(=O)c2ccccc2Cl)c1 (centres undefined),x,-1,3,3,x,x,
Cc1cc(N2CCOCC2)nc2ccc(NC(=O)CCC(=O)N3CCC4(CC3)OCCO4)cc12,-1,11,58*,-64,+,+,
CN(C)S(=O)(=O)c1cccc(NC(=O)c2cc(-c3cccs3)nc3ccccc23)c1,2,11,28*,-6,126*,103*,
CC(c1ccco1)N(C(=O)c1ccc(Cl)c([N+](=O)[O-])c1)c1ccccn1 (centres undefined),2,-1,0,4,x,x,
COc1cccc2c3c(c(C)nc12)CCN3c1ccccc1,-10,11,4,-7,x,x,
CN1C2CCC1/C(=C\c1ccccc1)C(=O)/C2=C\c1ccccc1,-1,30,-2,4,x,x,
Brc1c(CSc2nncn2-c2ccccc2)nc2ncccn12,-1,19,83*,-53,103*,75*,
